Compound activity as filed in PubChem BioAssay.
This is a sample that favours compounds with a hit; in the whole collection about 12% have one here.
RORgamma inh – blocks mouse ROR gamma transcriptional activity. Potency, µM (doses to about 53.6 µM), for inactives: at the highest dose activity change, negative = inhibition, most hits filed as inhibitors. actives 5.4% (n = 310,000). P51450. Drosophila S2 Gal4-RORgamma UAS-luciferase reporter, 20 h; further: nearly all actives have a fitted effect of over 60% in size
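Compounds are pin-transferred onto Drosophila Schneider cells expressing a copper-inducible Gal4–ROR gamma transactivation domain fusion. After 1 hr, copper sulfate is added to 700 uM final; luciferase is read 20 hr later.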
VP16 counter – inhibits Gal4-VP16 luciferase reporter, ROR gamma counter-screen | Drosophila S2 Gal4-VP16 UAS-luciferase, luminescence, 20 h | Potency, µM (highest dose often 53.6 µM), without a hit: top-dose activity, negative = inhibition, hits mostly inhibitors | actives 3.5% (n = 310,000);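 further: Gal4-VP16 expression switched on by copper sulfate through the metallothionein promoter; nearly all actives have a fitted effect of over 50% in size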
PLK1 PBD inh – blocks phosphopeptide binding to human PLK1 polo-box domain; P53350; Plk1 PBD binding of FITC phosphopeptide, fluorescence polarization; Potency, µM, without a hit: max response, negative = inhibition, most hits filed as inhibitors; actives 2.8% (n = 360,000); AID 720504; further: series mostly up to about 57 µM; nearly all actives have a fitted effect of over 65% in size
Sfp PPTase inh – blocks B. subtilis Sfp PPTase activity; Biochemical Sfp PPTase activity, qHTS; Potency, µM, for inactives: largest response in the series, negative = inhibition, usual class: inhibitors; actives 3.5% (n = 310,000);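 further: the enzyme is Sfp with the accession as filed and its product quenches rhodamine fluorescence; 0% = enzyme reaction without inhibitor and -100% = no enzyme wells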
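Step 1, compound plus 15 nM Sfp-PPTase, 15 min, room temperature. Step 2, add rhodamine-CoA (5 uM) and BHQ-2-YbbR (12.5 uM). Step 3, read 525/598 nm fluorescence at 0 and 30 min.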
ALDH1A1 block – inhibitors of human aldehyde dehydrogenase 1A1; AID 1030; P00352; Potency, µM (top dose mostly 75.3 µM), for the others: at the top dose activity, negative = inhibition, hits mostly inhibitors; Purified ALDH1A1, NADH fluorescence, propionaldehyde substrate; actives 7.3% (n = 220,000); active means well fitted inhibition curve with a large enough effect, not every such curve was filed as active; inconclusive means small, poorly fitted or top-dose-only effect, or another doubt; inactive means no such curve, though single readings can be large or run the other way;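 further: plate controls were no enzyme wells and a reference inhibitor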
Target sequence (P00352 whole entry, looked up): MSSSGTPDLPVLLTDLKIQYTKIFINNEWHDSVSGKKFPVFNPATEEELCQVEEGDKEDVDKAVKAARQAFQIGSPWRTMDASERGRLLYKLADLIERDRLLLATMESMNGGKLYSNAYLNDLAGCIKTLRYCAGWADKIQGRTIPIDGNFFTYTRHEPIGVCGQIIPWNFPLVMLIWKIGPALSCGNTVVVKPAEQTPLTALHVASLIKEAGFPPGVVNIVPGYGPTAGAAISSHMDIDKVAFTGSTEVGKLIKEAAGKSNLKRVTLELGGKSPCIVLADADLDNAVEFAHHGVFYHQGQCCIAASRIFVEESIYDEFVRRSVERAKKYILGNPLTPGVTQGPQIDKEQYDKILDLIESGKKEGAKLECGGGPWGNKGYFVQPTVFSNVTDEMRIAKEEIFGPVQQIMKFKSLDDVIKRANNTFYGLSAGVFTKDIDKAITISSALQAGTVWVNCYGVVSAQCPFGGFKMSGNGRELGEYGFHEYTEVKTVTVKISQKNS
The depositor's hits bear a star; ? = inconclusive; / = no result shown; [ ] = dose if it differs, or a comment. Unless noted, the call rests on the fitted dose curve; in most records, active means well fitted curve in the direction sought with a large enough effect; inconclusive means small, poorly fitted or top-dose-only effect, or another doubt; inactive means no such curve, though single readings can be large; an effect the other way counts as inactive or inconclusive. Unless noted, on the % scale 0 is the no-effect control and ±100 the full control effect; potency means the concentration at half of the fitted maximal effect.

SMILES | RORgamma inh | VP16 counter | PLK1 PBD inh | Sfp PPTase inh | ALDH1A1 block
COC(=O)N1CCC[C@@]2(CCN(c3ccccn3)C2)C1 | -6.4% | -4.1% | / | 29.0% | ?
c1cc2c(cc1C1CCCCC1)c1c3n2CCCNC3CCC1 (stereo not given) | ? | -99.1% | -1.0% | 31.6µM* | -9.5%
O=C(CN1CCN(c2ccccc2O)CC1)Nc1ccc([N+](=O)[O-])cc1Br | 23.9% | ? | -5.8% | -2.5% | ?
Cc1cc(C)c(C(=O)/C=C/c2ccc3c(c2)OCO3)c(=O)[nH]1 | 19.7% | -3.3% | -3.5% | -3.5% | -3.1%
CCOC(=O)N1CCN(C(=O)COc2cccc3c2CCN(Cc2ccccc2C)C3=O)CC1 | ? | -19.5% | -4.3% | 4.5% | 25.1µM*
CSc1n[nH]c(=O)n1-c1cccc(Cl)c1 | 14.0% | -11.5% | -6.2% | 7.7% | /
OC(c1ccccc1)(c1nc(-c2ccccc2)cs1)C(F)(F)F (stereo not given) | / | / | -9.2% | / | /
CC1=NN(c2ccccc2)C(=O)C1 | ? | -6.6% | -7.3% | -7.4% | 10µM*
CCN1C=C(Cc2cccs2)C2=C(C1)C(c1cccs1)C(C#N)=C(N)O2 (stereo not given) | 17.6% | -2.4% | -11.9% | -7.2% | 20µM*
CN(C(=O)CN1C(=O)/C(=C/c2ccccc2Cl)SC1=S)C1CCS(=O)(=O)C1 (stereo not given) | 10µM* | ? | -25.7% | -15.0% | /
COC(=O)NCC(C)OC(=O)Nc1cccc(Cl)c1 (stereo not given) | -6.8% | 0.0% | 18.9µM* | -10.9% | 9.6%
COc1cc(-c2nc(S(=O)(=O)c3ccc(C)cc3)c(N3CCOCC3)o2)cc(OC)c1OC | 19.6% | 3.9% | -14.4% | ? | 1.12µM*
NC(=S)n1[nH]c(-c2ccc([N+](=O)[O-])cc2)c(N=Nc2ccc(Cl)cc2)c1=O | 0.398µM* | ? | ? | -17.8% | ?
CO/N=C(/C(=O)N[C@@H]1C(=O)N2C(C(=O)O)=C(COC(N)=O)CS[C@H]12)c1ccco1 | 16.6% | -1.4% | / | -24.0% | ?
Cc1ccc2c(c1)C1C=CCC1C(C(=O)O)N2 (stereo not given) | -11.1% | -6.5% | / | ? | ?
CCn1c(-c2cccc(Br)c2)n[nH]c1=S | 10µM* | 7.08µM* | -12.9% | -16.5% | ?
O=S(=O)(c1ccc(Cl)cc1)N(CCCN1CCOCC1)Cc1cccs1 | -2.7% | -3.6% | -6.0% | -29.4% | 12.6µM*
CC(C)COC(=O)NCCOC(=O)Nc1cccc(Cl)c1 | ? | -11.9% | -20.6% | 3.5% | 3.5%
O=C(Cn1cc(COc2ccc(Cl)c(Cl)c2)nn1)NS(=O)(=O)c1ccccc1C(F)(F)F | / | / | -19.4% | / | /
COc1ccc(-c2coc3cc(OC(C)=O)c(OC)cc3c2=O)cc1 | / | / | -7.1% | / | /
COC(=O)C[C@@H]1C=C[C@@H](NC(=O)NC2CCCC2)[C@@H](CO)O1 | / | / | -3.6% | / | /
Cc1cccc(C)c1Nc1nnc(SCC(=O)c2ccc(Br)s2)s1 | -16.9% | -0.4% | 23.8µM* | 2.1% | -6.3%
Cc1nc(C(F)(F)F)ccc1C(=O)N1CCCC(C)(C(=O)O)C1 (stereo not given) | / | / | -8.0% | / | /
COC(=O)C1=C(C)Nc2nc3ccccc3n2C1c1cc(OC)c(OC)c(OC)c1 (stereo not given) | 12.6µM* | -13.8% | 4.1% | 4.5% | /
COc1ccc(CNC(=O)/C(C)=C\C(=O)O)cc1 | 5.62µM* | 10µM* | 1.8% | 5.2% | -13.2%
SMILES | RORgamma inh | VP16 counter | PLK1 PBD inh | Sfp PPTase inh | ALDH1A1 block
O=C(/C=C/c1ccccc1F)c1cccc([N+](=O)[O-])c1 | ? | ? | ? | 2.82µM* | ?
COc1cc(C(c2c(C)[nH][nH]c2=O)c2c(C)[nH][nH]c2=O)cc(Br)c1OC | -19.4% | -6.9% | 26.7µM* | -23.8% | /
CC1(C)CC(=O)C(=Cc2cn(CCC#N)nc2-c2ccc(Cl)cc2)C(=O)C1 | 28.3% | 0.2% | 2.38µM* | 79.4µM* | -6.4%
CCOC(=O)c1c(C)nc(C)c(C(=O)OCC)c1-c1ccccc1 | 14.9% | -11.5% | -5.5% | 44.7µM* | ?
O=C(CSc1nnc(-c2ccco2)o1)c1ccccc1 | 11.4% | 5.2% | -6.0% | 56.2µM* | ?
Cn1c(CN2CCN(c3ccccc3NS(C)(=O)=O)CC2)nc2ccccc21 | -28.3% | -12.0% | -9.5% | -17.7% | /
O=C(NCc1ccco1)c1ccc(C(=O)NCc2ccco2)cc1 | / | / | -8.5% | / | /
COC(=O)Nc1sc2c(c1C(=O)NCc1ccco1)CCCC2 | -9.9% | 0.5% | -12.9% | 79.4µM* | ?
CCNC(=S)NCc1ccc(F)cc1 | -23.1% | -5.3% | -8.7% | 15.1% | 4.0%
COc1ccc(CN2C(=O)CCC2(C)c2nc3ccccc3[nH]2)cc1 (stereo not given) | / | / | -3.4% | / | /
O=C(NC1CCN(Cc2ccc(Cl)cc2)CC1)c1cn(-c2ccccc2)nc1-c1cccnc1 | / | / | -9.7% | / | /
COc1ccc(-c2[nH]ncc2CN2CCN(C3CCCCC3)C(=O)C2)cc1F | 21.2% | 7.3% | -15.6% | 5.9% | 1.41µM*
Cc1cc(Br)ccc1SCC(=O)N1CCN(S(=O)(=O)c2ccccc2)CC1 | ? | 7.08µM* | ? | 10.7% | /
S=C(NCCC1=CCCCC1)NCc1ccco1 | 7.08µM* | ? | -15.4% | -19.8% | ?
N#CC1(NC(=O)CN2C(=O)NC(c3ccccc3)(c3ccccc3)C2=O)CCCC1 | / | / | 2.6% | / | /
Cc1c(C(=O)N2CCC(C)(C(=O)NS(=O)(=O)C3CC3)C2)oc2ccccc12 (stereo not given) | / | / | -6.0% | / | /
COc1ccccc1NC(=O)N(C)C[C@H]1OCc2cnnn2CCCC(=O)N([C@H](C)CO)C[C@@H]1C | / | / | -20.5% | / | /
O=C(CCl)N=c1sccn1Cc1ccccc1Cl | ? | ? | -9.1% | -10.2% | /
N#C/C(=C/c1ccccc1)C(=O)NCc1ccccc1 | ? | -25.7% | -9.6% | 11.4% | -3.2%
O=C(c1ccc(Cn2c(=S)[nH]c3ccccc3c2=O)cc1)N1CCN(c2ccccn2)CC1 | 11.2µM* | ? | -1.2% | 11.9% | ?
COc1ccc(/C=C(\NC(=O)c2ccc(OC)cc2)C(=O)Nc2ccccc2C(=O)O)cc1 | 0.0% | 0.4% | -2.4% | 11.7% | /
O=C(NC(c1ccccc1)c1cc(Cl)c2cccnc2c1O)c1cccnc1 (stereo not given) | 0.631µM* | 0.794µM* | / | -7.2% | -9.6%
